Test results reported in PubChem BioAssay.
Inconclusive results are not listed. The source made the active and inactive calls.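 How the source made its calls, unless noted: active means viability at or under a set limit in both replicates, limit being median viability minus 3 SD (cut at about 48% in these data, passing the limit was not always enough); inconclusive means at or under the limit in just one replicate; inactive means at or above the limit in both replicates.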

How the values were obtained:
[1] = Her2 expression decrease, cell viability multiplex – SKBR3 breast tumor cells, AlphaScreen, ATP viability, primary screen (AID 461;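 active means Her2 level under about 52% in both replicate screens, with viability over 70% of control, limit read from the data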;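 on Her2 level: lower value means less Her2 protein in the cells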;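 on viability: percent of carrier control wells set as 100% viability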); details: SKBR3 Her2 protein level, 18-24 h, measured here: SKBR3 viability, ATP luminescence, at 10 µM
[2] = target: Receptor tyrosine-protein kinase erbB-2 (Homo sapiens) (UniProt P04626); experiment: as above; details: 18-24 h, at 10 µM, stronger effect = lower value
[3] = reduced viability of SK-BR-3 breast cancer cells – cell-based, 24 h, human, pilot screen (AID 572;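 active means viability at or below 10% of carrier control in both of two separate runs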;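 further: compound exposure lasted between 18 and 24 h rather than exactly 24 h; 100% = carrier-treated control wells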); details: SK-BR-3 viability, CellTiter-Glo luminescence, at 10 µM, stronger effect = lower value
[4] = HUVEC growth inhibition – cell-based, human, primary screen (AID 575;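 active means viability at or below 30% in both replicate assays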;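 further: 100% = median of untreated cell wells with 0.1% DMSO on each plate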); details: HUVEC proliferation, CellTiter-Glo luminescence, 72 h; at 10 µM; stronger effect = lower value
[5] = H69AR cell proliferation blockers – human, duplicate replicates, primary screen (AID 580); details: H69AR lung tumor cells viability, ATP luminescence, 72 h; at 10 µM; stronger effect = lower value;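 further: 100% = mean luminescence of untreated wells and 0% = no signal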
[6] = MRP1 drug-resistance reversers in H69AR cells – cell-based, doxorubicin co-treatment, pilot screen (AID 601;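 active means viability loss from added drug above about 55%, and viability with drug at most 40%, in both replicates, limit read from the data, passing the limit was not always enough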); details: CellTiter-Glo, 72 h, at 10 µM; for differential viability (reversal): stronger effect = higher value
[7] = yeast transport mutant growth inhibition pilot in 384-well plates, post-Golgi transport modulator project (AID 636; in the data active means inhibition above about 31%); details: absorbance 615 nm, about 18 h, stronger effect = higher value
[8] = growth suppression of yeast trafficking mutant, preliminary HTS, modulators of trafficking downstream of Golgi apparatus project, 1536-format plate, OD 615 nm (AID 637; in the data active means inhibition above about 30%); details: yeast transport mutant growth, absorbance 615 nm, 18 h; stronger effect = higher value
[9] = S. cerevisiae growth inhibition in permissive medium (OD615), pilot counter-assay for S. cerevisiae lifespan shortening project, permissive growth control (AID 705;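 active means growth inhibition above 25% in both replicates, a cutoff set 3 SD above the mean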); details: OD615, 24 h, at 10 µM, stronger effect = higher value
[10] = S. cerevisiae growth inhibition in restrictive medium, OD615, pilot screen, restrictive growth control, yeast lifespan reduction project (AID 706;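 active means growth inhibition above a set limit, 3 SD over mean compound inhibition, in both replicates, cut at about 43% in these data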;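 further: modified DeaD lifespan yeast strain shifted to restrictive glucose medium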); details: OD615, 48 h, at 10 µM, stronger effect = higher value
[11] = doxorubicin toxicity protection in MRP-1 cells – H69AR cells, CellTiter-Glo, duplicate, MRP-1 activator project, pilot screen (AID 807;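 active means viability increase at or above a cutoff of the median across tested compounds plus 3 SD, cut at about 8.5% in these data, passing the limit was not always enough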;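 further: compound pretreatment 18-22 h then 72 h combined with doxorubicin; 0% = doxorubicin alone and 100% = vehicle without doxorubicin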); details: H69AR viability with doxorubicin, CellTiter-Glo luminescence; at 10 µM; stronger effect = higher value
[12] = viability of HCT116 without oncogenic beta-catenin – human colon tumor cells, pilot screen (AID 823;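 active means cell viability at or below a set limit in both duplicate runs, the limit being the all-compound median minus 4 SD, cut at about 23% in these data, passing the limit was not always enough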;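 further: 0% = wells killed by 20 µM Hyamine and 100% = untreated DMSO cell wells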); details: HCT116 beta-catenin knockout viability, CellTiter-Glo, 60 h; at 10 µM; stronger effect = lower value
[13] = viability of PTEN-null HCT116 cells – cell-based, HCT116 clonal line, CellTiter-Glo, pilot screen (AID 824;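 active means viability at or below 27.92% in each of two runs, the all-compound median minus 4 SD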;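 further: 0% = 20 µM Hyamine control and 100% = vehicle cell control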); details: HCT116 PTEN-deleted viability, 60 h, at 10 µM, stronger effect = lower value
[14] = RAM pathway blockade in budding yeast – dse1pr::URA3 reporter, 5-FOA selection, pilot screen (AID 869;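 active means inhibition over a set limit, the all-compound mean plus 3 SD, in both replicate runs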;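 further: 0% = DMSO wells with no growth and 100% = 10 µM 1-NA-PP1 with full growth; RAM network block rescues cells from 5-FOA so hits raise OD615 growth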); details: S. cerevisiae dse1pr::URA3 5-FOA growth, OD615, 2 d; at 10 µM; stronger effect = higher value; strain carries analog-sensitive mutant Cbk1 kinase
[15] = RAM signaling pathway blockade in yeast – S. cerevisiae, Pdr1DBD-CYC8 efflux-inhibited sensitized strain, primary screen (AID 1298;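 active means RAM network inhibition above 8.4% in each of two replicates, 3 SD over the compound average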;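 further: 0% = DMSO untreated cells without growth and 100% = 10 µM 1-NA-PP1 full growth; higher means more yeast growth rescued from 5-FOA killing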); details: S. cerevisiae cbk1-as DSE1-URA3 strain, 5-FOA growth OD615, 2 d; at 50 µM; stronger effect = higher value
[16] = H69AR cells + 2 uM doxorubicin, measured here: viability with 2 uM doxorubicin, stronger effect = lower value
[17] = H69AR cells, compound alone cytotoxicity

Receptor tyrosine-protein kinase erbB-2 (Homo sapiens), sequence (P04626 whole entry, looked up): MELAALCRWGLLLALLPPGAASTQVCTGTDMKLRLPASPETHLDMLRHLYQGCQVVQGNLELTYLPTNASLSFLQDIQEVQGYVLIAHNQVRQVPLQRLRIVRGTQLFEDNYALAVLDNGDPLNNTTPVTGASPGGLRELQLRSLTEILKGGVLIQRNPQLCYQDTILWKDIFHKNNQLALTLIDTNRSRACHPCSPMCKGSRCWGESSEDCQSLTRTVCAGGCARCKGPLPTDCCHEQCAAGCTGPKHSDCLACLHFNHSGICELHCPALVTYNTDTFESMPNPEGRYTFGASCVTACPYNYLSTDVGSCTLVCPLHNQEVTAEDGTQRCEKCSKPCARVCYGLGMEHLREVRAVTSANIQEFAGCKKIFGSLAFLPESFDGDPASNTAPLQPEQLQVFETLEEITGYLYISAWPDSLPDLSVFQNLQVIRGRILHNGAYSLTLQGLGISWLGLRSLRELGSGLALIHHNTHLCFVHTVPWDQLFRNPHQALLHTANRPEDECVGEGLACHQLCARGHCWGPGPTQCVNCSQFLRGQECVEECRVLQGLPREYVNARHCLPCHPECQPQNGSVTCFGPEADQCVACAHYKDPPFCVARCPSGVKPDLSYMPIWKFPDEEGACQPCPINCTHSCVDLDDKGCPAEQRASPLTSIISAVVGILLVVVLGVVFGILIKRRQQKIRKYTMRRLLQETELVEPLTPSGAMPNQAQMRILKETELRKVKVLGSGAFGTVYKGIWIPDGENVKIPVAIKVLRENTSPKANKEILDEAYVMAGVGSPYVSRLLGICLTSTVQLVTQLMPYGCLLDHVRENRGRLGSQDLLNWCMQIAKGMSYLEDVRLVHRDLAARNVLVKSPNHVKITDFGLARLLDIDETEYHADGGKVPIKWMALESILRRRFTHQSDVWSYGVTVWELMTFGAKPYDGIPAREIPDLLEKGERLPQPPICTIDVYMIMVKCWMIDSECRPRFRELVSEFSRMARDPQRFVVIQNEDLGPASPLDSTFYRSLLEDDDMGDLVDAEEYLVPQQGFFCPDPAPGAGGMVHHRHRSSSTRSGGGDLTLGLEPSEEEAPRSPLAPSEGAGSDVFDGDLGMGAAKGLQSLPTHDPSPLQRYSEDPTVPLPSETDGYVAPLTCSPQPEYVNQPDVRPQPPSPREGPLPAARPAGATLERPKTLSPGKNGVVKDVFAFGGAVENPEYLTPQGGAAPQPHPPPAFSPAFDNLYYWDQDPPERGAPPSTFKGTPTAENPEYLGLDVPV

Row | SMILES | viability [1] [%] | Her2 level [2] | viability [3] | viability [4] | viability [5] | differential viability (reversal) ([6]; H69AR cells + 2 uM doxorubicin) | viability [6, 16] [%] | viability [6, 17] [%] | inhibition [7] | inhibition [8] | growth inhibition [9] | growth inhibition [10] | viability increase [11] | viability [12] | viability [13] | inhibition [14] | RAM network inhibition [15]
1 | Cn1c(=O)cc(NCCc2ccccc2)[nH]c1=O | 97 | 93.5% (inactive) | 97% (inactive) | 50.3% (inactive) | 42.9% (active) | -37.3% (inactive) | 80.2 | 42.9 | -1.82% (inactive) | -8.36% (inactive) | -9.86% (inactive) | 2.05% (inactive) | -5.4% (inactive) | 87.5% (inactive) | 88.3% (inactive) | 0.595% (inactive) | 3.06% (inactive)
2 | CCC(C)NC(=O)C1c2cc(OC)c(OC)cc2C(=O)N(C)C1c1ccc(OC)cc1 (stereo not drawn) | 96 | 90% (inactive) | 96% (inactive) | 108% (inactive) | 108% (inactive) | 10.2% (inactive) | 97.6 | 108 | -8.77% (inactive) | -10.2% (inactive) | -5.75% (inactive) | -9.85% (inactive) | -1.38% (inactive) | 96% (inactive) | 95.3% (inactive) | 0.92% (inactive) | 0.81% (inactive)
3 | Cc1ccc(-n2nc(C)c3cc(C(=O)O)sc32)cc1 | 97 | 95.5% (inactive) | 97% (inactive) | 70.7% (inactive) | 87.2% (inactive) | 0.315% (inactive) | 86.8 | 87.2 | -2.31% (inactive) | -2% (inactive) | 16% (inactive) | 21.7% (inactive) | -2.19% (inactive) | 93.1% (inactive) | 94.9% (inactive) | 2.74% (inactive) | -1.34% (inactive)
4 | COc1ccc(NC(=O)C2CCCN(S(=O)(=O)c3cccc4cccnc34)C2)cc1OC (stereo not drawn) | 82 | 106% (inactive) | 82% (inactive) | 75.4% (inactive) | 67.5% (inactive) | -6.73% (inactive) | 74.2 | 67.5 | -4.13% (inactive) | 1.67% (inactive) | -1.21% (inactive) | 0.31% (inactive) | -2.32% (inactive) | 80.3% (inactive) | 78.6% (inactive) | 2.09% (inactive) | 2.55% (inactive)
5 | CC1=C(C(N)=O)C(c2ccccn2)n2nc(-c3ccccc3Cl)nc2N1 (stereo not drawn) | 98 | 114% (inactive) | 98% (inactive) | 103% (inactive) | 91.6% (inactive) | 6.15% (inactive) | 85.4 | 91.6 | -2% (inactive) | -4.17% (inactive) | -13.8% (inactive) | -3.02% (inactive) | -2.25% (inactive) | 101% (inactive) | 91.7% (inactive) | 1% (inactive) | 3.22% (inactive)
6 | N#Cc1cc2c(nc1SCC(=O)N1CCCCC1)CCCC2 | 85 | 130% (inactive) | 85% (inactive) | 88.3% (inactive) | 87.6% (inactive) | 1.21% (inactive) | 86.4 | 87.6 | 3.51% (inactive) | -6.67% (inactive) | -16.8% (inactive) | -1.56% (inactive) | -1.73% (inactive) | 93% (inactive) | 91.3% (inactive) | 3.67% (inactive) | 2.13% (inactive)
7 | CCOc1ccc(N(CC(=O)Nc2ccc(F)c(F)c2)S(=O)(=O)c2c(C)noc2C)cc1 | 83.5 | 80% (inactive) | 83.5% (inactive) | 54% (inactive) | 65.8% (inactive) | 1.49% (inactive) | 64.3 | 65.8 | -4.4% (inactive) | -1.31% (inactive) | -11.3% (inactive) | -9.45% (inactive) | -3.6% (inactive) | 93% (inactive) | 88.7% (inactive) | 2.33% (inactive) | 4.77% (inactive)
8 | CCOc1ccc(NC(=O)CCN2CCN(c3ccccc3)CC2)cc1 | 94.5 | 104% (inactive) | 94.5% (inactive) | 95.3% (inactive) | 82.5% (inactive) | 4% (inactive) | 78.5 | 82.5 | -0.9% (inactive) | 3.17% (inactive) | 4.18% (inactive) | -17.7% (inactive) | -3.89% (inactive) | 90.4% (inactive) | 80.4% (inactive) | 0.545% (inactive) | 3.81% (inactive)
9 | CCOC(=O)N1CCC(N2C(=O)c3ccccc3C2Nc2cc(Cl)c(OC)cc2OC)CC1 (stereo not drawn) | 92.5 | 114% (inactive) | 92.5% (inactive) | 91.6% (inactive) | 78.2% (inactive) | 14% (inactive) | 64.2 | 78.2 | -4.8% (inactive) | 0.83% (inactive) | 3.33% (inactive) | 4.05% (inactive) | -4.45% (inactive) | 77.8% (inactive) | 76% (inactive) | 0.285% (inactive) | 3.54% (inactive)
